# Results taken from paper PMC7862700, “An all-to-all approach to the identification of sequence-specific readers for epigenetic DNA modifications on cytosine”.
# Key:
# Assay in all cases: DAPPL (digital affinity profiling via proximity ligation, sequencing); 10 mM Tris-HCl pH 7.5, 50 mM NaCl, 1 mM DTT, 4% glycerol, room temperature, 30 min; GST-TFs on glutathione beads, 16-mer random dsDNA library, 0.1% formaldehyde crosslink after washing; high values mean tight binding
# [1] = target: T1, FLI1 (Homo sapiens, UniProt Q01543 1-452); conditions: protein: recombinant; tags: N-terminal GST; dsDNA, one strand shown
# T1 sequence: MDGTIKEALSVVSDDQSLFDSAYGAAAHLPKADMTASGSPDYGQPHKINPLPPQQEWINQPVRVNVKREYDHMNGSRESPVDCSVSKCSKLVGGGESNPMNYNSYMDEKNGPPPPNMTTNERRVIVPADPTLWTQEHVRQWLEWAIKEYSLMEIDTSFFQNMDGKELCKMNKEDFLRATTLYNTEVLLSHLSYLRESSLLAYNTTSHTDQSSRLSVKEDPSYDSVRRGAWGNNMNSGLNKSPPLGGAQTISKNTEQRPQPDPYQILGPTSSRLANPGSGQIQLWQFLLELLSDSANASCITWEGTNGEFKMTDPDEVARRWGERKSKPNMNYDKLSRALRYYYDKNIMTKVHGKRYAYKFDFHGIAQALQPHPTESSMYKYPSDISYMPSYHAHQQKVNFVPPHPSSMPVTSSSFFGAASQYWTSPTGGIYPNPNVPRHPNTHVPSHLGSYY
# Method in brief: (§1)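 Pools of DNA-barcoded human transcription factors, expressed in yeast as GST fusions on glutathione beads and combined with a tag-only sample, were incubated with 200 nmole of a 16-mer random double-stranded DNA library. Incubation took 30 min at room temperature in Tris/NaCl/DTT/glycerol buffer and was followed by washing, 0.1% formaldehyde crosslinking, proximity ligation (BsaI/T4 ligase, 1 h, 37 °C), PCR amplification and sequencing on an Illumina NextSeq500. Binding signal is the ratio of a hexamer's read frequency for a factor to its frequency for the tag-only sample.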
# [2] = target: T2, ELK1 (Homo sapiens, UniProt P19419 1-428); conditions: protein: recombinant; tags: N-terminal GST; dsDNA, one strand shown
# T2 sequence: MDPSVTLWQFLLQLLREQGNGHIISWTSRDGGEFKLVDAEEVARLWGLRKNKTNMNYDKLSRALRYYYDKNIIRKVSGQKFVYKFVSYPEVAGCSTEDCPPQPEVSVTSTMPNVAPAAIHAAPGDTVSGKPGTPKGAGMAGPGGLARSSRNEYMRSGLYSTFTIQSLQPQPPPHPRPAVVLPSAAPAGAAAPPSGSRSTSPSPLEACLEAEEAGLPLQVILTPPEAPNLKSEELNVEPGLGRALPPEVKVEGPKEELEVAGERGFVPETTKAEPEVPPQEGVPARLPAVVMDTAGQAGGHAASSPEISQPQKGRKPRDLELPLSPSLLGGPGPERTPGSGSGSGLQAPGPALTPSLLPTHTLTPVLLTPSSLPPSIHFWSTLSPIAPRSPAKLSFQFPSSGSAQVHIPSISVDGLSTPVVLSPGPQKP
# Method in brief: as §1
# [3] = target: T3, GABPA (Homo sapiens, UniProt Q06546 1-454); conditions: protein: recombinant; tags: N-terminal GST; dsDNA, one strand shown
# T3 sequence: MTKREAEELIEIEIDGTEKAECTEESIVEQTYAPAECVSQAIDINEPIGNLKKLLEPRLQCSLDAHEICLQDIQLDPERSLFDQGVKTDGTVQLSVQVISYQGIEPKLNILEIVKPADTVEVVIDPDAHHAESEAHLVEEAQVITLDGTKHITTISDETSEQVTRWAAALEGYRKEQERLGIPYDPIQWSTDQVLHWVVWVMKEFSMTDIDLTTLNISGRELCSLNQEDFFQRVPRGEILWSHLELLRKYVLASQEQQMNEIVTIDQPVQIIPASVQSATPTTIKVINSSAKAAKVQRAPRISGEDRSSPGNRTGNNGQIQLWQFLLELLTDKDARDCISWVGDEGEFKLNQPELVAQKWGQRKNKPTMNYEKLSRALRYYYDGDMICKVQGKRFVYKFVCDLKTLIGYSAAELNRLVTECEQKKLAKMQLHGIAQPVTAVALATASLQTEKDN
# Method in brief: as §1
# [4] = target: T4, ERG (Homo sapiens, UniProt P11308 1-479); conditions: protein: recombinant; tags: N-terminal GST; dsDNA, one strand shown
# T4 sequence: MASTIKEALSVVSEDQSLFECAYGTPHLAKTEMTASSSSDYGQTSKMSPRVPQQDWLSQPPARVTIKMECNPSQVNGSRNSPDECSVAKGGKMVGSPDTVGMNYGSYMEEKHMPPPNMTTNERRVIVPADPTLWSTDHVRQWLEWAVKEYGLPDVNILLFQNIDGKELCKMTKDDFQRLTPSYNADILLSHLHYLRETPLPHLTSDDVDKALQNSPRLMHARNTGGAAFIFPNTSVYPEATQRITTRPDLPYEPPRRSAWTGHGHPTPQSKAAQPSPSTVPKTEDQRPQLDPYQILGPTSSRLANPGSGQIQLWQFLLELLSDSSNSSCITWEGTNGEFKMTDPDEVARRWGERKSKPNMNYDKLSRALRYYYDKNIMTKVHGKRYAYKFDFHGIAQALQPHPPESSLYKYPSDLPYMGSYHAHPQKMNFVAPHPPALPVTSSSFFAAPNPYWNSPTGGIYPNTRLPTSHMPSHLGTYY
# Method in brief: as §1
# [5] = target: ELF1 (Homo sapiens, UniProt P32519 1-619); conditions: protein: recombinant; tags: N-terminal GST; dsDNA, one strand shown
# ELF1, sequence (P32519 whole entry): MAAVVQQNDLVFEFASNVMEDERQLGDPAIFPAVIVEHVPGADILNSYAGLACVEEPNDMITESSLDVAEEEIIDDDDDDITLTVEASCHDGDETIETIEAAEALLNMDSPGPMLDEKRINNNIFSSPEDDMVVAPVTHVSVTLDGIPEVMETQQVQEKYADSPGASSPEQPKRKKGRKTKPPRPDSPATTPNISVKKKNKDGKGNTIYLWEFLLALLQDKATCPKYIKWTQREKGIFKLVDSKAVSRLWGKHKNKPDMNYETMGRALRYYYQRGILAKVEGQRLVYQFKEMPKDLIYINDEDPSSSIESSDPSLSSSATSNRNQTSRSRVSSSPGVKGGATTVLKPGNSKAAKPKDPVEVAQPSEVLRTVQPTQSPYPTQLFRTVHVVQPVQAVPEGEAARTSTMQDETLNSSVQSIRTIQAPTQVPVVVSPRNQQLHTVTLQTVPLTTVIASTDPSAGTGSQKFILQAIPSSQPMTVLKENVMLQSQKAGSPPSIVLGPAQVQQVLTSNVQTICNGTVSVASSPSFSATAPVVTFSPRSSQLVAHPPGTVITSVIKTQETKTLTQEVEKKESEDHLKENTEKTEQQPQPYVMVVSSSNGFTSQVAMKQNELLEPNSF
# Method in brief: as §1
# [6] = target: T5, EHF (Homo sapiens, UniProt Q9NZC4 1-300); conditions: protein: recombinant; tags: N-terminal GST; dsDNA, one strand shown
# T5 sequence: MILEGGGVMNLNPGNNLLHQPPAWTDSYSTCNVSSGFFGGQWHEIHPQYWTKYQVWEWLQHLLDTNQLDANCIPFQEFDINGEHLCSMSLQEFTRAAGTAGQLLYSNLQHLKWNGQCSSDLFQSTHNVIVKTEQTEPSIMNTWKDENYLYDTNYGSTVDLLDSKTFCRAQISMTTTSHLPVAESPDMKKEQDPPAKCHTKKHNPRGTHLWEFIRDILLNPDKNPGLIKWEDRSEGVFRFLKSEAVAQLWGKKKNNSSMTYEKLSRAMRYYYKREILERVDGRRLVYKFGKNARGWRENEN
# Method in brief: as §1
# [7] = target: SPI1 (Homo sapiens, UniProt P17947 1-270); conditions: protein: recombinant; tags: N-terminal GST; dsDNA, one strand shown
# Method in brief: as §1
# [8] = target: SPIB (Homo sapiens, UniProt Q01892 1-262); conditions: protein: recombinant; tags: N-terminal GST; dsDNA, one strand shown
# SPIB, sequence (Q01892 whole entry): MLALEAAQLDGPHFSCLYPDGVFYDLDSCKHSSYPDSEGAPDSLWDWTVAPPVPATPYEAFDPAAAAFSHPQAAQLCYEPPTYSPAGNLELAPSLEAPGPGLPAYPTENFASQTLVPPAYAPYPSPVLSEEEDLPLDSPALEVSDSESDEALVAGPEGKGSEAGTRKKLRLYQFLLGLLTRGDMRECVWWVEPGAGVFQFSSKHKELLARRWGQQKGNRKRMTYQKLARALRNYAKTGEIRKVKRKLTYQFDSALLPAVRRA
# Method in brief: as §1
# [9] = target: T6, ELK3 (Homo sapiens, UniProt P41970 1-407); conditions: protein: recombinant; tags: N-terminal GST; dsDNA, one strand shown
# T6 sequence: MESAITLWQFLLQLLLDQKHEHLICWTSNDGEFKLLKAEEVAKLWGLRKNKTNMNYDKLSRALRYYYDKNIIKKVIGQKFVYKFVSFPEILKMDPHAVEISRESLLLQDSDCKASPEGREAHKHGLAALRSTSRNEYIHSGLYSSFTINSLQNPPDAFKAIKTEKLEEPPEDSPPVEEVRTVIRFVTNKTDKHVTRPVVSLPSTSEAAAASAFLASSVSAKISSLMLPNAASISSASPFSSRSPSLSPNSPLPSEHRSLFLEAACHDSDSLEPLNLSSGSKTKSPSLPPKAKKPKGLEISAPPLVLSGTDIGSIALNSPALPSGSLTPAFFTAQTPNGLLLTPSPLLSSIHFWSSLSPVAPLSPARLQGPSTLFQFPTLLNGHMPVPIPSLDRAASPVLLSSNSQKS
# Method in brief: as §1
# [10] = target: T7, FEV (Homo sapiens, UniProt Q99581 1-238); conditions: protein: recombinant; tags: N-terminal GST; dsDNA, one strand shown
# T7 sequence: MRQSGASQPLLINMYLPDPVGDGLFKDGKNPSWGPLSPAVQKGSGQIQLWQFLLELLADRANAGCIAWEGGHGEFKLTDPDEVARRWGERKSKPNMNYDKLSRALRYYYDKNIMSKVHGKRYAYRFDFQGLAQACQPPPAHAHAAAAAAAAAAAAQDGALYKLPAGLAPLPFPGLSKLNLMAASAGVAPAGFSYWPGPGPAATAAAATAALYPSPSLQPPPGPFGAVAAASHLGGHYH
# Method in brief: as §1
# [11] = target: ETV5 (Homo sapiens, UniProt P41161 1-510); conditions: protein: recombinant; tags: N-terminal GST; dsDNA, one strand shown
# ETV5, sequence (P41161 whole entry): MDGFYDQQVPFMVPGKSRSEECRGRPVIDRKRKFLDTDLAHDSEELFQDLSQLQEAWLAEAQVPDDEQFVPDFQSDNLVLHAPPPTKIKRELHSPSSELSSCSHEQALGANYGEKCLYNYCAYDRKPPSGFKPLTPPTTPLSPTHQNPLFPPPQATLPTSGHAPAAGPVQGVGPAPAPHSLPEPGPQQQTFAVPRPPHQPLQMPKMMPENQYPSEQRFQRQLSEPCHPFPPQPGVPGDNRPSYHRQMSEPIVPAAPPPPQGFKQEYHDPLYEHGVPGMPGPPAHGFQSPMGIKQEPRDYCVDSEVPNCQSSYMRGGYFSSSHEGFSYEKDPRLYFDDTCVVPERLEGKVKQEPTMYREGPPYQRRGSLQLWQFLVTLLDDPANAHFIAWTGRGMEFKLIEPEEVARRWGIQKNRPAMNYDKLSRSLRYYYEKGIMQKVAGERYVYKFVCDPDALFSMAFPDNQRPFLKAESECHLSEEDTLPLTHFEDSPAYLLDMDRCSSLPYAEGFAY
# Method in brief: as §1
# [12] = target: HSF1 (Homo sapiens, UniProt Q00613 1-529); conditions: protein: recombinant; tags: N-terminal GST; chain copies: 3; dsDNA, one strand shown
# HSF1, sequence (Q00613 whole entry): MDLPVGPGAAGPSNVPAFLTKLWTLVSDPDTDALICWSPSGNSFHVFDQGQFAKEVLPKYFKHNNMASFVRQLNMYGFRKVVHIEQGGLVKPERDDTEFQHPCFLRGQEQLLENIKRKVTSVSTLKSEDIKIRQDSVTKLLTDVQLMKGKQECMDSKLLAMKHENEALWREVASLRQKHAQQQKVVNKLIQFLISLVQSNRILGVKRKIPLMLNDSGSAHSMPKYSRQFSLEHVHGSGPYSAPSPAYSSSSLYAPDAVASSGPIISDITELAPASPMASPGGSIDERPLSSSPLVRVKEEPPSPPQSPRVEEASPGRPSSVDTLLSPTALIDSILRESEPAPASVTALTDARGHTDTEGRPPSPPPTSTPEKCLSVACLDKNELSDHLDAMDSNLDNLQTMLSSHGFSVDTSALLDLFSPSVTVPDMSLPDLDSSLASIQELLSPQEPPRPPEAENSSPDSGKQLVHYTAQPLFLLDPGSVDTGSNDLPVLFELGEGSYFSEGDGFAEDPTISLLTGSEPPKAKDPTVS
# Method in brief: as §1
# [13] = target: T8, SPIC (Homo sapiens, UniProt Q8N5J4 1-248); conditions: protein: recombinant; tags: N-terminal GST; dsDNA, one strand shown
# T8 sequence: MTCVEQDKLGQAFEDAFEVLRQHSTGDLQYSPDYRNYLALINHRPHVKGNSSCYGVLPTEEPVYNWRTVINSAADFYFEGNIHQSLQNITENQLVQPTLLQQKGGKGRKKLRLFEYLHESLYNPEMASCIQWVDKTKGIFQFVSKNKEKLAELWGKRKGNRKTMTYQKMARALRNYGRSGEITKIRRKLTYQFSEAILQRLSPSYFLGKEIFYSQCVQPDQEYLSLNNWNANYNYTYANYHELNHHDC
# Method in brief: as §1
# [14] = target: ELF4 (Homo sapiens, UniProt Q99607 1-663); conditions: protein: recombinant; tags: N-terminal GST; dsDNA, one strand shown
# ELF4, sequence (Q99607 whole entry): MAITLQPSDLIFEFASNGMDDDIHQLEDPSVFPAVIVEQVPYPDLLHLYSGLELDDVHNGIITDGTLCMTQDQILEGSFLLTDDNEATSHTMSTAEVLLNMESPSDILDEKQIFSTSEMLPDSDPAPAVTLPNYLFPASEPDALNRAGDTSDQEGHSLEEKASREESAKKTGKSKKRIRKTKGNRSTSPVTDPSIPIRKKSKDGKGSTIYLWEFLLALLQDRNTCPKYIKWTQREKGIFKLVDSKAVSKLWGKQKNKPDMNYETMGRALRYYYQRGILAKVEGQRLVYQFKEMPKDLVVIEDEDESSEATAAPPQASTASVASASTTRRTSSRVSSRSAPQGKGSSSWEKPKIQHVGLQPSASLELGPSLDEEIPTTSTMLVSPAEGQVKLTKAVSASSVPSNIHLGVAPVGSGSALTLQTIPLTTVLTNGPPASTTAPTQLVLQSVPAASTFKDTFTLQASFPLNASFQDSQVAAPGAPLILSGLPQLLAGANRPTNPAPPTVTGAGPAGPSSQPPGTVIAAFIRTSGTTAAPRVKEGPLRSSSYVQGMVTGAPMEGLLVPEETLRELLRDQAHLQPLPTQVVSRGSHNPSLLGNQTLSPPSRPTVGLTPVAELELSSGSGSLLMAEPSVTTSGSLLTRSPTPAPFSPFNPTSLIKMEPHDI
# Method in brief: as §1
# [15] = target: T9, ELK4 (Homo sapiens, UniProt P28324-2 1-405); conditions: protein: recombinant; tags: N-terminal GST; dsDNA, one strand shown
# T9 sequence: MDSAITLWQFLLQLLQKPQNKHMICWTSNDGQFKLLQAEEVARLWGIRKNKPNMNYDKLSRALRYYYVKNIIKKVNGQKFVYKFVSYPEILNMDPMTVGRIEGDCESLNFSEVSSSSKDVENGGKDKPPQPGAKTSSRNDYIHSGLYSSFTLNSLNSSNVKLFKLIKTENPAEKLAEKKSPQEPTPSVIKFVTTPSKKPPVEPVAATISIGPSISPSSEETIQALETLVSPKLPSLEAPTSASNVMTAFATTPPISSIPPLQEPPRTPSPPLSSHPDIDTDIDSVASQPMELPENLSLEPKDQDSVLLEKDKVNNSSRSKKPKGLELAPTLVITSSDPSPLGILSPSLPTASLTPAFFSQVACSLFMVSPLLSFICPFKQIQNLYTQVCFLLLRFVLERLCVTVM
# Method in brief: as §1
# [16] = target: T10, ETV2 (Homo sapiens, UniProt O00321 1-342); conditions: protein: recombinant; tags: N-terminal GST; dsDNA, one strand shown
# T10 sequence: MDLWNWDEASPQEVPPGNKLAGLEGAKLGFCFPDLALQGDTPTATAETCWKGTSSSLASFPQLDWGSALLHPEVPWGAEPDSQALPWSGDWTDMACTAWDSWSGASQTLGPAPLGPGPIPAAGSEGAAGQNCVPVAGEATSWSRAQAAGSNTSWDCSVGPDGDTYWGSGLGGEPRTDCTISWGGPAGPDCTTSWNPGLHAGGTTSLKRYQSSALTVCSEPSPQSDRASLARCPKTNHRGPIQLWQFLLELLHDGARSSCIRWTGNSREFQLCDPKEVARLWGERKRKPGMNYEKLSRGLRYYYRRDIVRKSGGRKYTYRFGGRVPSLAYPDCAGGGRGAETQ
# Method in brief: as §1
# [17] = target: T11, ELF3 (Homo sapiens, UniProt P78545 1-371); conditions: protein: recombinant; tags: N-terminal GST; dsDNA, one strand shown
# T11 sequence: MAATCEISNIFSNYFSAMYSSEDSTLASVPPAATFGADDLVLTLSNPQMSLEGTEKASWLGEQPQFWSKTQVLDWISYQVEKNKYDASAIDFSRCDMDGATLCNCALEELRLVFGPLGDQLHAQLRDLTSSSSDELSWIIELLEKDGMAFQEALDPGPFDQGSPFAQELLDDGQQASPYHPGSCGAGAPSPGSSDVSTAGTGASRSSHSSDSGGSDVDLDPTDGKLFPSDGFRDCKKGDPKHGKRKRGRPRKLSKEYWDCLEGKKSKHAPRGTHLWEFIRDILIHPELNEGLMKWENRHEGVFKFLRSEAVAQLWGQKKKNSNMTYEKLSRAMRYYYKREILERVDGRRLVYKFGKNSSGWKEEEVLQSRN
# Method in brief: as §1
# [18] = target: CRX (Homo sapiens, UniProt O43186 1-299); conditions: protein: recombinant; tags: N-terminal GST; dsDNA, one strand shown
# CRX, sequence (O43186 whole entry): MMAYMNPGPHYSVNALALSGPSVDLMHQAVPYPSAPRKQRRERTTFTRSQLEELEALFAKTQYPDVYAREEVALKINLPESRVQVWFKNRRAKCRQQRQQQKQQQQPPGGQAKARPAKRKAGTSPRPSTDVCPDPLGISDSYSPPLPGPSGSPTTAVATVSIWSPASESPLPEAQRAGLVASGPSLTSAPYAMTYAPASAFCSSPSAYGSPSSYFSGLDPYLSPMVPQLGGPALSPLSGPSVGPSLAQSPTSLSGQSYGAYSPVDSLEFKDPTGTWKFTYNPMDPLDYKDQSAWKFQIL
# Method in brief: as §1
# [19] = target: ETV1 (Homo sapiens, UniProt P50549 1-477); conditions: protein: recombinant; tags: N-terminal GST; dsDNA, one strand shown
# ETV1, sequence (P50549 whole entry): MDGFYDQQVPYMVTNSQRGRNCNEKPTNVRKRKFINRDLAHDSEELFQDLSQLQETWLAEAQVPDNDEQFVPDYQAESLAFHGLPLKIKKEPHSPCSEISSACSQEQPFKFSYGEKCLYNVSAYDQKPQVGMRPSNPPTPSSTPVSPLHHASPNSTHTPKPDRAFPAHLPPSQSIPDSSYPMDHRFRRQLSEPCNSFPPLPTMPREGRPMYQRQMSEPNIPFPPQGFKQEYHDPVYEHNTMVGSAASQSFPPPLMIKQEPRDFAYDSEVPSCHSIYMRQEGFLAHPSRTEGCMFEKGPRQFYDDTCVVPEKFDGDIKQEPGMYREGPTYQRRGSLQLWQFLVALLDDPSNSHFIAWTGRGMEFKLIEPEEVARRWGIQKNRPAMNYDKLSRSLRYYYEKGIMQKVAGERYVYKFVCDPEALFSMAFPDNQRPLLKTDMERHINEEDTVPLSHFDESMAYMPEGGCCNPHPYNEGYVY
# Method in brief: as §1
sequence,measurement,setting,value
TTAGTT,binding signal,[1],"1.36 fold enrichment (6-mer frequency, TF over GST control)"
same,binding signal,[2],"1.38 fold enrichment (6-mer frequency, TF over GST control)"
same,binding signal,[3],"1.18 fold enrichment (6-mer frequency, TF over GST control)"
same,binding signal,[4],"1.24 fold enrichment (6-mer frequency, TF over GST control)"
same,binding signal,[5],"1.31 fold enrichment (6-mer frequency, TF over GST control)"
same,binding signal,[6],"1.3 fold enrichment (6-mer frequency, TF over GST control)"
same,binding signal,[7],"1.27 fold enrichment (6-mer frequency, TF over GST control)"
same,binding signal,[8],"1.31 fold enrichment (6-mer frequency, TF over GST control)"
same,binding signal,[9],"1.31 fold enrichment (6-mer frequency, TF over GST control)"
same,binding signal,[10],"1.2 fold enrichment (6-mer frequency, TF over GST control)"
same,binding signal,[11],"1.25 fold enrichment (6-mer frequency, TF over GST control)"
same,binding signal,[12],"1.68 fold enrichment (6-mer frequency, TF over GST control)"
same,binding signal,[13],"1.28 fold enrichment (6-mer frequency, TF over GST control)"
same,binding signal,[14],"1.37 fold enrichment (6-mer frequency, TF over GST control)"
same,binding signal,[15],"1.32 fold enrichment (6-mer frequency, TF over GST control)"
same,binding signal,[16],"1.37 fold enrichment (6-mer frequency, TF over GST control)"
same,binding signal,[17],"1.25 fold enrichment (6-mer frequency, TF over GST control)"
same,binding signal,[18],"2.25 fold enrichment (6-mer frequency, TF over GST control)"
same,binding signal,[19],"1.33 fold enrichment (6-mer frequency, TF over GST control)"
